{"source": "PubChem BioAssay AID1159580", "about": "(chemical genetic matrix, 2015)", "assay": "chemical genetic growth profiling, strain panel (AID 1159580);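 further: tested at 20 µM; growth read once vehicle control cultures reached saturation at 30 °C; 1 = growth at the plate median or of vehicle wells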", "details": "growth OD", "note": "About 2,000 (36%) of roughly 5,500 compounds were called active. About 18% were inconclusive and are not listed. This is one part of the list. A number with no mark means an inactive call. No stated cut-off is given here; in the data, active means normalized growth mostly below about 0.91 (no sharp cut-off); inconclusive means no clear call, values can overlap the other calls; inactive means mostly above about 0.92."}
{"smiles": "ClC1C(Cl)C(Cl)C(Cl)C(Cl)C1Cl", "note": "(stereo unspecified)", "values": [{"measurement": "normalized growth", "setting": "S. cerevisiae deletion strains, locus YJR075W, strain HOC1, stronger effect = lower value", "result": 0.926}, {"measurement": "normalized growth", "setting": "S. cerevisiae deletion strains, locus YKL009W, strain mrt4, stronger effect = lower value", "result": 0.964}, {"measurement": "normalized growth", "setting": "S. cerevisiae deletion strains, locus YKL068W, stronger effect = lower value", "result": "0.902 (active)"}, {"measurement": "normalized growth", "setting": "S. cerevisiae deletion strains, locus YKL085W, strain MDH1 (second series), stronger effect = lower value", "result": "0.909 (active)"}, {"measurement": "normalized growth", "setting": "S. cerevisiae deletion strains, locus YKL085W, strain MDH1, stronger effect = lower value", "result": "0.909 (active)"}, {"measurement": "normalized growth", "setting": "S. cerevisiae deletion strains, locus YKL160W, strain elf1, stronger effect = lower value", "result": "0.873 (active)"}, {"measurement": "normalized growth", "setting": "S. cerevisiae deletion strains, locus YKL190W, strain CNB1, stronger effect = lower value", "result": 0.954}, {"measurement": "normalized growth", "setting": "S. cerevisiae deletion strains, locus YKR001C, strain vps1, stronger effect = lower value", "result": "0.879 (active)"}, {"measurement": "normalized growth", "setting": "S. cerevisiae deletion strains, locus YKR026C, strain gcn3, stronger effect = lower value", "result": 0.964}, {"measurement": "normalized growth", "setting": "S. cerevisiae deletion strains, locus YKR091W, strain srl3, stronger effect = lower value", "result": 0.963}, {"measurement": "normalized growth", "setting": "S. cerevisiae deletion strains, locus YLL001W, strain dnm1, stronger effect = lower value", "result": 0.938}, {"measurement": "normalized growth", "setting": "S. cerevisiae deletion strains, locus YLL026W, stronger effect = lower value", "result": 0.956}, {"measurement": "normalized growth", "setting": "S. cerevisiae deletion strains, locus YLL041C, strain sdh2, stronger effect = lower value", "result": 0.979}, {"measurement": "normalized growth", "setting": "S. cerevisiae deletion strains, locus YLR027C, strain aat2, stronger effect = lower value", "result": "0.916 (active)"}, {"measurement": "normalized growth", "setting": "S. cerevisiae deletion strains, locus YLR039C, strain RIC1, stronger effect = lower value", "result": "0.506 (active)"}, {"measurement": "normalized growth", "setting": "S. cerevisiae deletion strains, locus YLR058C, strain SHM2, stronger effect = lower value", "result": 0.942}, {"measurement": "normalized growth", "setting": "S. cerevisiae deletion strains, locus YLR102C, strain apc9, stronger effect = lower value", "result": 0.935}, {"measurement": "normalized growth", "setting": "S. cerevisiae deletion strains, locus YLR113W, strain HOG1, stronger effect = lower value", "result": 0.862}, {"measurement": "normalized growth", "setting": "S. cerevisiae deletion strains, locus YLR221C, strain rsa3, stronger effect = lower value", "result": "0.872 (active)"}, {"measurement": "normalized growth", "setting": "S. cerevisiae deletion strains, locus YLR258W, strain gsy2, stronger effect = lower value", "result": 0.969}, {"measurement": "normalized growth", "setting": "S. cerevisiae deletion strains, locus YLR262C, strain YPT6 (second series), stronger effect = lower value", "result": "0.659 (active)"}, {"measurement": "normalized growth", "setting": "S. cerevisiae deletion strains, locus YLR262C, strain YPT6, stronger effect = lower value", "result": "0.57 (active)"}, {"measurement": "normalized growth", "setting": "S. cerevisiae deletion strains, locus YLR268W, strain sec22, stronger effect = lower value", "result": 0.949}, {"measurement": "normalized growth", "setting": "S. cerevisiae deletion strains, locus YLR320W, strain mms22, stronger effect = lower value", "result": "0.622 (active)"}, {"measurement": "normalized growth", "setting": "S. cerevisiae deletion strains, locus YLR330W, strain CHS5, stronger effect = lower value", "result": 0.948}, {"measurement": "normalized growth", "setting": "S. cerevisiae deletion strains, locus YLR342W, strain FKS1 (second series), stronger effect = lower value", "result": 0.947}, {"measurement": "normalized growth", "setting": "S. cerevisiae deletion strains, locus YLR342W, strain FKS1, stronger effect = lower value", "result": "0.89 (active)"}, {"measurement": "normalized growth", "setting": "S. cerevisiae deletion strains, locus YLR357W, strain rsc2, stronger effect = lower value", "result": 0.996}, {"measurement": "normalized growth", "setting": "S. cerevisiae deletion strains, locus YLR370C, strain arc18, stronger effect = lower value", "result": 0.975}, {"measurement": "normalized growth", "setting": "S. cerevisiae deletion strains, locus YLR371W, strain rom2, stronger effect = lower value", "result": 0.944}, {"measurement": "normalized growth", "setting": "S. cerevisiae deletion strains, locus YLR384C, strain iki3, stronger effect = lower value", "result": 0.991}, {"measurement": "normalized growth", "setting": "S. cerevisiae deletion strains, locus YLR418C, strain cdc73, stronger effect = lower value", "result": 0.843}, {"measurement": "normalized growth", "setting": "S. cerevisiae deletion strains, locus YML016C, strain PPZ1, stronger effect = lower value", "result": 0.945}, {"measurement": "normalized growth", "setting": "S. cerevisiae deletion strains, locus YML032C, strain rad52, stronger effect = lower value", "result": 0.927}, {"measurement": "normalized growth", "setting": "S. cerevisiae deletion strains, locus YML120C, strain ndi1, stronger effect = lower value", "result": 0.978}, {"measurement": "normalized growth", "setting": "S. cerevisiae deletion strains, locus YML124C, strain tub3, stronger effect = lower value", "result": "0.929 (active)"}, {"measurement": "normalized growth", "setting": "S. cerevisiae deletion strains, locus YMR058W, strain fet3, stronger effect = lower value", "result": "0.846 (active)"}, {"measurement": "normalized growth", "setting": "S. cerevisiae deletion strains, locus YMR078C, strain ctf18, stronger effect = lower value", "result": 0.918}, {"measurement": "normalized growth", "setting": "S. cerevisiae deletion strains, locus YMR125W, strain sto1, stronger effect = lower value", "result": 1.03}, {"measurement": "normalized growth", "setting": "S. cerevisiae deletion strains, locus YMR129W, stronger effect = lower value", "result": 0.988}, {"measurement": "normalized growth", "setting": "S. cerevisiae deletion strains, locus YMR205C, strain PFK2, stronger effect = lower value", "result": "0.665 (active)"}, {"measurement": "normalized growth", "setting": "S. cerevisiae deletion strains, locus YMR223W, strain ubp8, stronger effect = lower value", "result": 0.956}, {"measurement": "normalized growth", "setting": "S. cerevisiae deletion strains, locus YMR231W, strain pep5, stronger effect = lower value", "result": 1.01}, {"measurement": "normalized growth", "setting": "S. cerevisiae deletion strains, locus YMR263W, strain SAP30, stronger effect = lower value", "result": 0.955}, {"measurement": "normalized growth", "setting": "S. cerevisiae deletion strains, locus YMR307W, strain GAS1, stronger effect = lower value", "result": 1.07}, {"measurement": "normalized growth", "setting": "S. cerevisiae deletion strains, locus YNL067W, strain RPL9B, stronger effect = lower value", "result": 0.968}, {"measurement": "normalized growth", "setting": "S. cerevisiae deletion strains, locus YNL071W, strain lat1, stronger effect = lower value", "result": "0.638 (active)"}, {"measurement": "normalized growth", "setting": "S. cerevisiae deletion strains, locus YNL128W, strain TEP1, stronger effect = lower value", "result": 0.958}, {"measurement": "normalized growth", "setting": "S. cerevisiae deletion strains, locus YNL153C, strain GIM3, stronger effect = lower value", "result": 0.969}, {"measurement": "normalized growth", "setting": "S. cerevisiae deletion strains, locus YNL183C, strain NPR1, stronger effect = lower value", "result": 0.905}, {"measurement": "normalized growth", "setting": "S. cerevisiae deletion strains, locus YNL209W, strain ssb2, stronger effect = lower value", "result": 0.992}, {"measurement": "normalized growth", "setting": "S. cerevisiae deletion strains, locus YNL233W, strain BNI4, stronger effect = lower value", "result": 0.975}, {"measurement": "normalized growth", "setting": "S. cerevisiae deletion strains, locus YNL248C, strain rpa49, stronger effect = lower value", "result": 0.995}, {"measurement": "normalized growth", "setting": "S. cerevisiae deletion strains, locus YNL250W, strain rad50, stronger effect = lower value", "result": 0.909}, {"measurement": "normalized growth", "setting": "S. cerevisiae deletion strains, locus YNL271C, strain bni1, stronger effect = lower value", "result": 0.948}, {"measurement": "normalized growth", "setting": "S. cerevisiae deletion strains, locus YNL298W, strain CLA4, stronger effect = lower value", "result": 0.946}, {"measurement": "normalized growth", "setting": "S. cerevisiae deletion strains, locus YNL322C, strain KRE1 (second series), stronger effect = lower value", "result": 0.969}, {"measurement": "normalized growth", "setting": "S. cerevisiae deletion strains, locus YNL322C, strain KRE1, stronger effect = lower value", "result": 0.941}, {"measurement": "normalized growth", "setting": "S. cerevisiae deletion strains, locus YNR049C, strain mso1, stronger effect = lower value", "result": 0.975}, {"measurement": "normalized growth", "setting": "S. cerevisiae deletion strains, locus YNR052C, strain pop2, stronger effect = lower value", "result": 0.963}, {"measurement": "normalized growth", "setting": "S. cerevisiae deletion strains, locus YOL006C, strain TOP1, stronger effect = lower value", "result": 0.843}, {"measurement": "normalized growth", "setting": "S. cerevisiae deletion strains, locus YOL012C, strain htz1", "result": 0.8}, {"measurement": "normalized growth", "setting": "S. cerevisiae deletion strains, locus YOL147C, strain pex11, stronger effect = lower value", "result": "0.929 (active)"}, {"measurement": "normalized growth", "setting": "S. cerevisiae deletion strains, locus YOR001W, strain rrp6, stronger effect = lower value", "result": 0.963}, {"measurement": "normalized growth", "setting": "S. cerevisiae deletion strains, locus YOR061W, strain CKA2, stronger effect = lower value", "result": 0.948}, {"measurement": "normalized growth", "setting": "S. cerevisiae deletion strains, locus YOR069W, strain VPS5, stronger effect = lower value", "result": 0.963}, {"measurement": "normalized growth", "setting": "S. cerevisiae deletion strains, locus YOR070C, strain gyp1, stronger effect = lower value", "result": 0.965}, {"measurement": "normalized growth", "setting": "S. cerevisiae deletion strains, locus YOR080W, strain dia2, stronger effect = lower value", "result": 1.02}, {"measurement": "normalized growth", "setting": "S. cerevisiae deletion strains, locus YOR083W, strain WHI5, stronger effect = lower value", "result": 0.914}, {"measurement": "normalized growth", "setting": "S. cerevisiae deletion strains, locus YOR106W, strain vam3, stronger effect = lower value", "result": 0.942}, {"measurement": "normalized growth", "setting": "S. cerevisiae deletion strains, locus YOR136W, strain idh2, stronger effect = lower value", "result": 0.962}, {"measurement": "normalized growth", "setting": "S. cerevisiae deletion strains, locus YOR144C, strain elg1, stronger effect = lower value", "result": 0.94}, {"measurement": "normalized growth", "setting": "S. cerevisiae deletion strains, locus YOR184W, strain ser1, stronger effect = lower value", "result": 0.977}, {"measurement": "normalized growth", "setting": "S. cerevisiae deletion strains, locus YOR231W, strain MKK1, stronger effect = lower value", "result": 0.971}, {"measurement": "normalized growth", "setting": "S. cerevisiae deletion strains, locus YOR265W, strain rbl2, stronger effect = lower value", "result": 0.981}, {"measurement": "normalized growth", "setting": "S. cerevisiae deletion strains, locus YOR270C, strain vph1, stronger effect = lower value", "result": "0.67 (active)"}, {"measurement": "normalized growth", "setting": "S. cerevisiae deletion strains, locus YOR290C, strain snf2, stronger effect = lower value", "result": 0.921}, {"measurement": "normalized growth", "setting": "S. cerevisiae deletion strains, locus YOR316C, strain cot1, stronger effect = lower value", "result": 0.924}, {"measurement": "normalized growth", "setting": "S. cerevisiae deletion strains, locus YPL051W, strain arl3, stronger effect = lower value", "result": "0.872 (active)"}, {"measurement": "normalized growth", "setting": "S. cerevisiae deletion strains, locus YPL055C, strain LGE1, stronger effect = lower value", "result": 0.965}, {"measurement": "normalized growth", "setting": "S. cerevisiae deletion strains, locus YPL078C, strain atp4, stronger effect = lower value", "result": "0.865 (active)"}, {"measurement": "normalized growth", "setting": "S. cerevisiae deletion strains, locus YPL106C, strain sse1, stronger effect = lower value", "result": 1.01}, {"measurement": "normalized growth", "setting": "S. cerevisiae deletion strains, locus YPL240C, strain hsp82, stronger effect = lower value", "result": 0.978}, {"measurement": "normalized growth", "setting": "S. cerevisiae deletion strains, locus YPL241C, strain CIN2, stronger effect = lower value", "result": 0.961}, {"measurement": "normalized growth", "setting": "S. cerevisiae deletion strains, locus YPL256C, strain CLN2, stronger effect = lower value", "result": "0.821 (active)"}, {"measurement": "normalized growth", "setting": "S. cerevisiae deletion strains, locus YPR119W, strain clb2, stronger effect = lower value", "result": "0.923 (active)"}, {"measurement": "normalized growth", "setting": "S. cerevisiae deletion strains, locus YPR141C, strain kar3, stronger effect = lower value", "result": "0.89 (active)"}, {"measurement": "normalized growth", "setting": "S. cerevisiae deletion strains, locus YPR163C, strain tif3, stronger effect = lower value", "result": 0.938}, {"measurement": "normalized growth", "setting": "S. cerevisiae deletion strains, locus YPR167C, strain met16, stronger effect = lower value", "result": "0.91 (active)"}, {"measurement": "normalized growth", "setting": "S. cerevisiae deletion strains, strain wtn01, stronger effect = lower value", "result": 0.932}, {"measurement": "normalized growth", "setting": "S. cerevisiae strains, strain wild type, stronger effect = lower value", "result": 0.952}]}
